In all, about 10,000 compounds went through this assay and about 25 (0.2%) were called active. This is one part of a sample in which actives are shown more often than they occur.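 The calls were made as follows: active = compound among top-ranked inhibitors of TNF-induced VCAM-1 adhesion protein staining, with the hit upheld by image or statistical review; inactive = the rest, including hits rejected on review.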
Assay: suppression of endothelial VCAM-1 upregulation – cell-based, plate reader, pooled HUVEC, TNFa stimulus (AID 454)
Details: HUVEC TNFa-induced VCAM-1 surface immunofluorescence; stronger effect = higher value,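 compound tested at 5 µM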

Compound | inhibition
CCOC(=O)c1ccccc1NC1CC(=O)N(c2ccccc2C)C1=O (stereo not given) | inactive
CCc1nnc2c3cnn(-c4ccccc4)c3ncn12 | inactive
CN(C)S(=O)(=O)c1ccc(Oc2ccc(S(=O)(=O)N(C)C)cc2)cc1 | inactive
Cc1nnc(NC(=O)C2CCCO2)s1 (stereo not given) | inactive
OC1(c2cccc(C(F)(F)F)c2)CCNCC1 | inactive
Cc1cccn2c(=O)c3cc(C#N)c(=NC(=O)c4ccncc4)n(Cc4ccco4)c3nc12 | inactive
CCN(CC)C(=O)c1ccc(O)c(OC)c1 | inactive
CCOC(=O)c1ccc(NC(=O)CSCc2ccco2)cc1 | inactive
O=C(Nc1sccc1C(=O)NCc1ccco1)c1cccnc1 | inactive
CCOC(=O)c1cccc(NC(=O)CSc2nc3cccnc3n2C)c1 | inactive
COc1ccc(CCn2c(N)c(C#N)c3nc4ccccc4nc32)cc1OC | inactive
O=S(=O)(Nc1ccccn1)c1ccc(Oc2ccccc2)cc1 | inactive
CC1=C(C(N)=O)C(c2ccc(Cl)cc2Cl)n2ncnc2N1 (stereo not given) | inactive
Oc1ccc(Nc2nc(-c3ccc(O)cc3)cs2)cc1 | 106% (active)
COc1ccc(C(=O)Cn2c(N3CCCCC3)nc3c2c(=O)n(C)c(=O)n3C)cc1OC | inactive
O=C(NCCC1=CCCCC1)c1cc2c(s1)CS(=O)(=O)C2 | inactive
COc1ccc(-c2nc3c(c(=O)n(C)c(=O)n3C)n2CC2CC(c3ccccc3)=NO2)cc1OC (stereo not given) | 73.1% (active)
COC(=O)c1sc(NC(=O)COc2ccccc2OC)nc1C | inactive
O=S1(=O)C=C(Sc2nc3ccccc3s2)c2ccccc21 | 110% (inactive)
COCCn1c(COc2ccc(Cl)cc2)nnc1SCC(N)=O | inactive
O=C(COC(=O)c1ccco1)NCc1cccs1 | inactive
C=CS(=O)(=O)c1ccc(Oc2ccc(S(=O)(=O)C=C)cc2)cc1 | 100% (active)
CCOC(=O)c1[nH]c2ccc(C)cc2c1NC(=O)CN1CCCCC1 | inactive
COc1cc(CC(=O)Nc2ncc(C)s2)cc(OC)c1OC | inactive
Cc1[nH]n(C(N)=S)c(=O)c1C(c1ccccc1)C(C#N)C#N (stereo not given) | inactive
O=S(=O)(Nn1cnnc1)c1ccccc1Cl | inactive
COc1ccccc1NC(=O)CSc1nnc(-c2ccncc2)n1CC1CCCO1 (stereo not given) | inactive
Cc1ccc(-n2c(=O)[nH]c3c(C(N)=O)nc(CC(C)C)nc32)cc1 | inactive
Nc1ncnc2nc(SCCN3CCCCC3)[nH]c12 | inactive
Cc1nnc(SC(=O)N2c3ccccc3Sc3ccccc32)s1 | 92.2% (active)

Source: PubChem BioAssay AID454 (Sanford-Burnham Center for Chemical Genomics, 2006)
